Bioassay records: PubChem, National Center for Advancing Translational Sciences (NCATS)
Hits are enriched below; roughly 7.3% of the tested compounds scored in any of these assays.
Rab9 prom act: activates the Rab9 promoter | Huh7 Rab9 promoter-luciferase reporter, luminescence, 24 h | Potency, µM (titrated, usually from 9.22 µM), for the others: top-dose activation, negative = inhibition, most hits filed as activators | actives 2.8% (n = 320,000); further: % of control where 0% means no effect; nearly all actives have a fitted effect of over 60% in size
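Quantitative HTS format; Huh7 Rab9-luciferase reporter cells (1500/well) receive compound 2 h post-plating, incubate 24 h at 37 °C, then get luciferase reagent for 10 min before luminescence reading.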
SMN2 splice up: increases expression of the SMN2 splice variant. HEK293 SMN2-luciferase splicing reporter, luminescence, 30-36 h. Potency, µM (doses to about 46.1 µM), for inactives: at the highest dose activity change, positive = activation, usual class: activators. actives 2.8% (n = 210,000). AID 1458; further: % of control where 0% means no effect; nearly all actives have a fitted effect of over 55% in size
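qHTS luciferase splicing reporter: luminescence rises when SMN2 exon 7 is included in transfected HEK293 cells. Compound exposure lasted 30-36 h at 37C, with 4.5 mM final sodium butyrate as control, followed by a ONE-Glo read.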
NPC1 promoter act: activators of NPC1 promoter; AID 485313; Huh7 NPC1 promoter luciferase reporter, 24 h; Potency, µM (titrated, usually from 9.22 µM), inactives show top-dose activation, usual class: activators; actives 2.4% (n = 320,000); further: % of control where 0% means no effect; nearly all actives have a fitted effect of over 60% in size
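NPC1 promoter–luciferase Huh7 cells; 24 h compound; luminescence.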
ELG1 genotoxic: genotoxicity induction in ELG1-luciferase HEK293T cells; HEK293T ELG1-luciferase reporter, luminescence, 16 h; Potency, µM (highest dose often 46 µM), without a hit: top-dose activity change, positive = activation, most hits filed as activators; actives 1.3% (n = 330,000); further: % of control where 0% means no effect; nearly all actives have a fitted effect of over 60% in size
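Screening used a luciferase reporter fused to human ELG1 in HEK293T cells. Luminescence was read on a CCD plate imager after 16 hr exposure and 30 min ONE-Glo incubation.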
FLuc modulator: inhibits or activates purified firefly luciferase, miR-21 counter-screen; P08659; purified FLuc, Km substrates, luminescence inhibition; Potency, µM (series often up to 57.5 µM), for the others: top-dose activity change, negative = inhibition, actives largely listed as inhibitors; actives 6.9% (n = 360,000); AID 588342;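 further: plate controls were vehicle for no effect and reference inhibitor for full effect; nearly all actives have a fitted effect of over 55% in size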
Target sequence (P08659 whole entry, looked up): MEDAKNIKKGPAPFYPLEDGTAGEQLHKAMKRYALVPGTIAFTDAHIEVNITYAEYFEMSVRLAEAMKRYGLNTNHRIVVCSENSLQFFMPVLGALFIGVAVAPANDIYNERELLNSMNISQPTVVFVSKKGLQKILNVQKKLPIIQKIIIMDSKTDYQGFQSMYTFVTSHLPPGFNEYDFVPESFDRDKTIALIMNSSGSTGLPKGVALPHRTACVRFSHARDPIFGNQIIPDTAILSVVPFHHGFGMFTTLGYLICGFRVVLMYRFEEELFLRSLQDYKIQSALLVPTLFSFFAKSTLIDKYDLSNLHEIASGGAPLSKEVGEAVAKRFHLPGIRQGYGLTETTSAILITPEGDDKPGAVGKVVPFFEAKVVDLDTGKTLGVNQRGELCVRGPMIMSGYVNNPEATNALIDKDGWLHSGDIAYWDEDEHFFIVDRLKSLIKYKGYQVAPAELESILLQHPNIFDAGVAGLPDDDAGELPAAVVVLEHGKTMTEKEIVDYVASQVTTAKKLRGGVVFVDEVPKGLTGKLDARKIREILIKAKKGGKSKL
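Biochemical qHTS of compounds, final roughly 60 µM downward over six points, against 10 nM purified firefly luciferase using Km concentrations of substrates (10 uM D-luciferin, 10 uM ATP) in Tris acetate pH 7.5 buffer; luminescence output.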
Luc counter: blocks Kinase-Glo luciferase, a counter-screen artifact. Q27757. Kinase-Glo luciferase, ATP luminescence, 8 min. Potency, µM (top dose mostly 38.3 µM), for inactives: at the top dose activity change, negative = inhibition, most hits filed as inhibitors. actives 0.28% (n = 200,000); further: on the % scale 0 is the no-effect control and ±100 the full control effect; nearly all actives have a fitted effect of over 60% in size
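Inhibition of Kinase-Glo luciferase light generation was assessed at 10 uM ATP in pH 7.2 imidazole buffer, with luminescence measured after eight minutes at ambient temperature.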
* marks the source's active call; other numbers are inactive results; ? = inconclusive; · = no result given; [ ] = dose if it differs, or a comment. The call rests on the fitted dose curve; in most records, active means well fitted curve in the direction sought with a large enough effect; inconclusive means small, poorly fitted or top-dose-only effect, or another doubt; inactive means no such curve, though single readings can be large; an effect the other way counts as inactive or inconclusive. Potency means the concentration at half of the fitted maximal effect.

SMILES	Rab9 prom act	SMN2 splice up	NPC1 promoter act	ELG1 genotoxic	FLuc modulator	Luc counter
CC(=O)Nc1nc2c(C)cc(NC(=O)C3CCCCC3)cc2s1	1.8µM*	·	2.2µM*	?	·	·
COc1cc(Cl)c(C)cc1NC(=O)COc1ccccc1[N+](=O)[O-]	?	14%	3.2µM*	8%	2%	0%
CC(=O)c1c(C)[nH]c(C2=NNC(=NC(C)(C)C)SC2)c1C	1.6µM*	13µM*	1.8µM*	15µM*	24µM*	2%
CCOc1ccc(NS(=O)(=O)c2ccc(C)c(C(=O)O)c2)cc1	·	·	·	·	·	0%
O=C(NNC1=NCCCCC1)Nc1cccc(Cl)c1	1.1µM*	22µM*	?	11%	17µM*	0%
Cc1cnc(NC(=O)c2cccs2)s1	1.4µM*	·	?	?	11µM*	·
CN(c1ccccc1C(=O)Nc1ccc2c(c1)OCCO2)S(C)(=O)=O	10%	-9%	-1%	1%	2%	2%
CC(C)c1ccc(NC(=O)CCc2ccccc2)cc1	?	·	26%	?	24µM*	·
COc1ccccc1C1CC(c2ccc(C)cc2)Nc2ncnn21 (stereo not drawn)	-2%	-15%	0%	-1%	4%	1%
Cc1cccc(-n2nnc(C(=O)Nc3ccc(F)cc3)c2N)c1	2.8µM*	10µM*	1.6µM*	13%	6µM*	-3%
COc1cccc(N(C(=O)Cn2nnc(-c3ccc(C)o3)n2)C(C(=O)NC(C)(C)C)c2cccs2)c1 (stereo not drawn)	1%	23%	-9%	1%	3%	2%
CCc1ccc(C(=O)N/N=C/c2ccc(Cl)cc2Cl)nc1	22%	26%	10%	6%	7.6µM*	0%
CCOC(=O)C(=CNc1ccc2c(c1)CCN2C(C)=O)C(=O)OCC	28%	·	17%	-1%	12µM*	·
CCNC(=S)NNC(=O)c1cc(-c2cc(C)ccc2C)nc2ccccc12	-1%	-18%	-5%	-4%	19µM*	6%
COc1ccc(S(=O)(=O)N2CCCC2C(=O)Nn2cnnc2)cc1 (stereo not drawn)	0%	35%	5%	-9%	2%	1%
COC(=O)c1ccc(C(NC(=O)OCc2ccccc2)/C(=C/[C@@H](C)C(=O)NCc2cccnc2)c2cccnc2)cc1 (stereo partly drawn)	·	-9%	·	·	·	-1%
CCOc1ccc(NC(=S)NCCCN2CCOCC2)cc1	-3%	-31%	-4%	25%	-1%	2%
Cc1c(C(=O)NC2CCC(C)CC2)oc2ccccc12 (stereo not drawn)	2.8µM*	·	3.2µM*	?	9.5µM*	·
COc1cc2c(cc1OC)-c1cc(OCc3ccccc3Cl)nc(=O)n1CC2	?	?	-4%	-6%	?	-5%
Cc1cccc(NC(=S)NCc2ccccn2)c1	-7%	19%	-2%	1%	3%	-1%
COC(=O)c1c(NC(=O)CN2CCOCC2)sc2c1CCC(C)C2 (stereo not drawn)	23%	-5%	8%	19%	12µM*	-1%
O=C(O)c1ccccc1C(=O)Nc1nc(-c2ccc3ccccc3c2)cs1	?	·	1%	8%	17µM*	·
COc1cc(SC)ccc1C(=O)Nc1nccs1	0.56µM*	·	0.89µM*	?	0.6µM*	-6%
CCOC(=O)c1cccc(C(=O)Nc2nc3ccc(OC)cc3s2)n1	1.6µM*	11µM*	2.2µM*	-6%	0.48µM*	-2%
CNc1c(N)n(Cc2ccccc2)c(=O)[nH]c1=O	-2%	0%	1%	11%	0%	-5%
Cc1nn(Cc2ccc(Cl)cc2Cl)c(C)c1NC(=O)Cn1nc([N+](=O)[O-])c(Cl)c1C	·	1%	·	·	2%	2%
Oc1cc(-c2ccncc2)cc2cccnc12	-35%	·	-35%	-8%	?	·
O=C(CCCn1c(=O)c2cccn2c2ccccc21)NCCc1ccc(Cl)cc1	·	·	·	·	3.8µM*	·
CNC(=O)c1cc2c(ccc3ccccc32)o1	?	29%	?	?	19µM*	0%
